Screens from PubChem BioAssay.
Most compounds without a hit are left out; they make up all but 19% or so of the library.
IL-1B inflam inh – inflammasome signaling inhibition, IL-1 beta readout; THP-1 LPS/ATP IL-1B secretion, AlphaLISA, 16 h; hits give low values; activity change, % at 57.5 µM; AID 743279; 360,000 tested, 4.7% active; in the data active means activity change below about -50%; inconclusive means mostly about -30% to -49%
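THP-1 cells pretreated 1 hr with compounds (up to 57.5 uM final), then stimulated with LPS (250 ng/mL final) plus ATP (1.25 mM final); secreted IL-1B measured by AlphaLISA after 16 hr, decreased signal indicating inhibition.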
TDP1 cell noCPT – qHTS for Inhibitors of human tyrosyl-DNA phosphodiesterase 1 (TDP1): qHTS in cells in absence of CPT. DT40 Tdp1-/- hTDP1 cells, no CPT, ATP luminescence, 48 h. Potency, µM (doses to about 46.2 µM), for the others: at the highest dose activity change, negative = growth inhibition, most hits filed as inhibitors. 420,000 tested, 15% active. AID 686978, 2013; further: potency means the concentration at half of the fitted maximal effect; nearly all actives have a fitted effect of over 55% in size
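Cells were dispensed at 400 per well, compounds added by pin tool, plates incubated ≥48 hr at 37 °C, then CellTiter-Glo added for 30 min at room temperature before luminescence reading. Line: DT40 Tdp1-/- complemented with hTDP1; camptothecin omitted.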
TDP1 inh – blocks human tyrosyl-DNA phosphodiesterase 1; recombinant TDP1, AlphaScreen DNA substrate cleavage; 350,000 tested, 0.28% active; Q9NUW8; Potency, µM (series often up to 130 µM), for the others: top-dose activity change, negative = inhibition, actives largely listed as inhibitors; AID 485290; further: potency means the concentration at half of the fitted maximal effect; nearly all actives have a fitted effect of over 40% in size
Target sequence (Q9NUW8 whole entry, looked up): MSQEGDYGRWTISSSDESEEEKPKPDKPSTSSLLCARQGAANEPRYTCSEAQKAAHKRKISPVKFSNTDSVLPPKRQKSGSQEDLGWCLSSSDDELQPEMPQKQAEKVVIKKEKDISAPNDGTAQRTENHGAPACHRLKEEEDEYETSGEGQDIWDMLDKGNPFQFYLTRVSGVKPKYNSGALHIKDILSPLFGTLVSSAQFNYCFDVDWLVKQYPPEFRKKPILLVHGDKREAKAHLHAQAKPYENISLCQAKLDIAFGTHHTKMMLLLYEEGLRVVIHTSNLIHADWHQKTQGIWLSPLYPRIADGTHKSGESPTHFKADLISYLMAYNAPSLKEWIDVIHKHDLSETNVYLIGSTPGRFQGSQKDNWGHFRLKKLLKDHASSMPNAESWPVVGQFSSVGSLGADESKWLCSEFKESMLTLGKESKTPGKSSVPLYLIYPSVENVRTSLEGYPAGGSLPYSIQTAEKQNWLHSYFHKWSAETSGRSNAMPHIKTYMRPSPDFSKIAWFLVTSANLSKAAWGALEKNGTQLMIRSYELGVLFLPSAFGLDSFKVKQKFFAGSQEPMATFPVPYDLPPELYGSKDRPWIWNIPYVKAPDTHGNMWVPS
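Recombinant E. coli-expressed Tdp1 (1 nM) preincubated with compound 15 min at RT, then 5'-biotin/3'-phosphotyrosine-FITC DNA substrate (15 nM) added for 5 min. AlphaScreen beads (10 ug/ml) added, 10 min RT; tyrosine-FITC cleavage read as signal loss.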
ELG1 repair inh – blocks ELG1-dependent DNA repair in HEK293T cells | 330,000 tested, 2.3% active | AID 504467 | Potency, µM (top dose mostly 46.1 µM), inactives show at the top dose activity change, negative = inhibition, hits mostly inhibitors | HEK293T ELG1-luciferase reporter, luminescence, 16 h; DNA damage induced by 5-fluorouridine; further: potency means the concentration at half of the fitted maximal effect; nearly all actives have a fitted effect of over 55% in size
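HEK293T cells expressing luciferase-tagged ELG1 (2,000/well) received 5-Fluorouridine plus compound or DMSO for 16 hr at 37 °C. Luciferase was read by ONE-Glo luminescence after 30 min at room temperature.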
DT40 TDP1 CPT – growth inhibition of DT40 Tdp1-/-;hTDP1 cells with camptothecin (screen for TDP1 inhibitors); chicken DT40 Tdp1-/-;hTDP1 cells + 20 nM CPT, ATP luminescence, 48 h; Potency, µM (doses to about 46.2 µM), inactives show top-dose activity change, negative = growth inhibition, hits mostly inhibitors; 420,000 tested, 12% active; further: potency means the concentration at half of the fitted maximal effect; nearly all actives have a fitted effect of over 55% in size
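Chicken DT40 Tdp1-/- cells stably complemented with human TDP1 were seeded at 400 cells/well in medium containing 20 nM camptothecin, exposed to pin-transferred compounds, and grown at 37 °C for at least 48 hr. Viability was read as ATP luminescence.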
Giardia kill – kills Giardia lamblia; 340,000 tested, 0.15% active; activity change, % at 7.66 µM, hits read low; Giardia lamblia trophozoite viability; in the data active means activity change below about -80%; inconclusive means between about -30% and that limit;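 further: parasites exposed to compound for two days anaerobically before the ATP read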
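Media and compound were dispensed first, then trophozoites at 100 cells/well; plates sat 48 hrs at 37 deg C without oxygen before ATP luminescence reagent was added and read after 15-30 min at room temperature.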
* hit, by the source's call; ? = inconclusive; · = no result shown; [ ] = dose if it differs, or a comment. Unless noted, the call rests on the fitted dose curve; in most records, active means well fitted curve in the direction sought with a large enough effect; inconclusive means small, poorly fitted or top-dose-only effect, or another doubt; inactive means no such curve, though single readings can be large; an effect the other way counts as inactive or inconclusive. On the % scale 0 is the no-effect control and ±100 the full control effect.

SMILES	IL-1B inflam inh	TDP1 cell noCPT	TDP1 inh	ELG1 repair inh	DT40 TDP1 CPT	Giardia kill
CCN(CC)S(=O)(=O)c1ccc(C(=O)NCCN2C(=O)S/C(=C\c3cccnc3)C2=O)cc1	15.2	18.4µM*	0.5%	14.6µM*	?	-8.5
O=C(Nc1ccccc1)c1cc2ccc3ccccc3c2s1	14.2	-0.1%	3.9%	?	6.0%	-3.5
CC(C)C[C@H]1CNC(=S)N1CC1CCCN1C[C@H](CC(C)C)N1C[C@H](Cc2ccc(O)cc2)N(CC2CCCCCC2)C1=S (stereo not given in full)	-5.4	18.4µM*	·	·	23.1µM*	18.8
COc1ccc(Nc2nc(N)nc(CN3CCN(c4ccc(F)cc4)CC3)n2)cc1	?	14.6µM*	6.2%	0.0%	?	1.3
COc1ccc2c(c1)c(C(C)=O)c(C)n2-c1ccccc1OC	?	?	·	·	-19.1%	-3.0
O=C(c1ccc(COc2ccccc2Br)cc1)N1CCCCCC1	-27.3	16.4µM*	0.0%	-28.1%	?	-13.3
COc1ccc(C)cc1NC(=O)Cn1cc(S(=O)(=O)Cc2ccccc2Cl)c2ccccc21	·	20.6µM*	6.2%	·	?	·
CC1CC(C)CN(C(=O)C2CCCN(c3ncnc4c3nc3n4CCCCC3)C2)C1 (stereo not given)	-8.1	14.6µM*	5.5%	-17.4%	23.1µM*	10.7
O=[N+]([O-])c1cc2nc(O)c(O)nc2cc1[N+](=O)[O-]	·	·	-4.1%	·	·	·
CC(C)c1nnc(NC(=O)c2nc(SCc3ccc(F)cc3)ncc2Cl)s1	·	-2.6%	-2.3%	·	-19.6%	·
N#Cc1cccc(-c2ccc3ncnc(NCc4ccccc4)c3c2)c1	·	25.9µM*	·	·	?	·
COC(=O)c1ccc2c(=O)n(Cc3ccco3)c(SCC(=O)Nc3ccc(C)c(Cl)c3)nc2c1	18.4	20.6µM*	1.0%	?	10.3µM*	3.8
COc1ccc(CN2Cc3ccccc3OC(c3ccccc3OC)C2)cc1O (stereo not given)	·	?	·	·	2.8%[9.04 µM]	·
CCc1ccc(OCCCCn2c(CCNC(=O)C3CCCCC3)nc3ccccc32)cc1	·	10µM*	1.0%	·	7.08µM*	-2.2
CCOc1ccc(CN2CCC(n3nccc3NC(=O)CCCc3ccccc3)CC2)cc1	4.6	?	2.1%	?	?	-26.7
O=S(=O)(c1ccccc1)N1CCN(S(=O)(=O)c2ccccc2)c2ccccc21	-9.7	?	·	·	?	-4.8
O=C1Nc2ccccc2C(=O)N(c2ccc3c(c2)OCCO3)C1C(=O)NC1CC1 (stereo not given)	2.8	-0.7%	·	·	1.3%	·
COC(=O)C[C@H]1c2cc(C(F)(F)F)ccc2S(=O)(=O)N1C1CCCC1	-2.4	?	·	·	23.1µM*	-1.8
CCN(C(=O)/C=C/c1ccc2c(c1)OCO2)c1ccccc1	-3.9	?	2.8%	10.2%	?	6.7
COCCn1c(=O)[nH]c2cc(C(=O)N3CCN(c4ccccc4)CC3)ccc2c1=O	3.8	?	6.8%	-12.5%	-29.3%	8.5
COc1ccc(/C=C/c2ccncc2)cc1OC	-13.0	-9.2%	0.0%	?	6.5%	-11.1
COc1cc2nc(N(C)CCCNC(=O)C3CCCO3)nc(N)c2cc1OC (stereo not given)	·	-14.4%	5.1%[56.1 µM]	·	5.2%	·
CCc1ccc(-n2c(=O)c3ccccc3n(CC(=O)C(C)(C)C)c2=O)cc1	0.0	18.4µM*	-1.8%	-17.3%	?	7.7
COc1cc(NC(=S)NC(=O)c2cc(C)cc(C)c2)ccc1NC(=O)c1cccs1	-18.5	?	0.0%	?	?	13.5
COc1ccc(CCNC(=O)COC(=O)/C=C/c2ccc(OCC#N)c(OC)c2)cc1OC	5.8	?	0.0%	-1.5%	-22.1%	-10.0
SMILES	IL-1B inflam inh	TDP1 cell noCPT	TDP1 inh	ELG1 repair inh	DT40 TDP1 CPT	Giardia kill
CCOC(=O)C1CCCN(C(=O)c2ccc(F)c(Cl)c2)CC1 (stereo not given)	28.9	-20.3%	·	·	-11.7%	·
CCCCN1C(=O)c2[nH]nc(-c3ccccc3O)c2C1c1ccc(OCc2ccccc2)cc1 (stereo not given)	·	?	7.4%	·	18.4µM*	·
COc1ccc(NC(=O)c2ccc(N(C)S(C)(=O)=O)cc2)cc1OC	24.4	-23.9%	2.3%	23.4%	?	-12.4
Cc1c(C#N)c(NC(=O)CCl)n(Cc2cccs2)c1C	-105.0*	2.59µM*	-2.9%	?	5.17µM*	8.3
Cc1cc(OCCn2cc(/C(N)=N/O)c3ccccc32)ccc1Cl	-13.8	?	7.9%	8.9%	25.9µM*	-19.0
Cc1ccc2[nH]c(=O)c(CN(Cc3ccco3)S(=O)(=O)c3c(C)ccc4nsnc34)cc2c1	-58.3*	?	2.3%	?	?	3.3
CC(=O)c1cccc(NC(=O)c2sc3nc4n(c(=O)c3c2C)CCCC4)c1	-16.1	-4.6%	1.6%	0.0%	?	-2.0
CCOC(=O)c1cccc(NC(=O)Cc2ccc(NC(=O)N3CCCCc4ccccc43)cc2)c1	·	4.61µM*	5.8%	·	5.17µM*	·
COc1ccc(CN2C(=O)CSCC2=O)cc1OC	3.6	4.4%	·	1.4%	2.4%	2.3
Cc1ccc(NC(=O)C2CCN(c3nc4ccccc4nc3C(F)(F)F)CC2)cc1C	·	?	0.0%	·	?	·
Cc1ccc(-c2onc(C)c2C)cc1S(=O)(=O)NC1CCCCC1	·	25.9µM*	-5.3%	·	?	·
COc1cccc(Cn2c(=O)cnc3cnc(N(C)C)nc32)c1	·	-28.6%	·	·	?	·
COc1cc(F)ccc1-c1csc(C(C)(O)c2ccccc2)n1 (stereo not given)	11.7	18.4µM*	·	·	?	·
